# Measured values reported in the supplement of paper PMC8728848.
# This is one part of a sample in which the strongest signals are shown more often than they occur.
# B1: E-Selectin (Mus musculus), Q00690 (protein)
# chain: MNASRFLSALVFVLLAGESTAWYYNASSELMTYDEASAYCQRDYTHLVAIQNKEEINYLNSNLKHSPSYYWIGIRKVNNVWIWVGTGKPLTEEAQNWAPGEPNNKQRNEDCVEIYIQRTKDSGMWNDERCNKKKLALCYTASCTNASCSGHGECIETINSYTCKCHPGFLGPNCEQAVTCKPQEHPDYGSLNCSHPFGPFSYNSSCSFGCKRGYLPSSMETTVRCTSSGEWSAPAPACHVVECEALTHPAHGIRKCSSNPGSYPWNTTCTFDCVEGYRRVGAQNLQCTSSGIWDNETPSCKAVTCDAIPQPQNGFVSCSHSTAGELAFKSSCNFTCEQSFTLQGPAQVECSAQGQWTPQIPVCKAVQCEALSAPQQGNMKCLPSASGPFQNGSSCEFSCEEGFELKGSRRLQCGPRGEWDSKKPTCSAVKCDDVPRPQNGVMECAHATTGEFTYKSSCAFQCNEGFSLHGSAQLECTSQGKWTQEVPSCQVVQCPSLDVPGKMNMSCSGTAVFGTVCEFTCPDDWTLNGSAVLTCGATGRWSGMPPTCEAPVSPTRPLVVALSAAGTSLLTSSSLLYLLMRYFRKKAKKFVPASSCQSLQSFENYHVPSYNV
# B2: rAAL-2 (Agrocybe aegerita) (protein)
# chain: MTSNVITQDLPIPVASRGFADIVGFGLDGVVIGRNAVNLQPFLAVKNFAQNAGGWLTTKHVRLIADTTGTGKGDIVGFGNAGVYVSVNNGKNTFADPPKMVIANFGYDAGGWRVEKHLRYLADIRKIGRADIIGFGEKGVLVSRNNGGLNFGPATLVLKDFGYDAGGWRLDRHLRFLADVTGNGHLDIVGFGDKHVFISRNNGDGTFAPAKSVIDNFCIDAGGWKIGDHPRFVADLTGDGTADIIGCGKAGCWVALNNGGGVFGQVKLVINDFGTDKGWQAAKHPRFIADLTGNGRGDVVGFGNAGVYVALNNGDGTFQSAKLVLKDFGVQQGWTVSKHRRFVVDLTGDGCADIIGFGEKETLVSYNDGKGNFGPVKALTNDFSFSGGKWAPETTVCWMANLDSSRH
# Columns and labels:
# Assay in all cases: glycan array binding signal (z-score within array); higher = stronger binding
# Settings in all cases: glycan notation: IUPAC condensed, linker removed
# [1] = biological target: Fuc(a1-2)Gal(b1-4)GlcNAc(b1-3)Gal(b1-4)GlcNAc(b1-3)Gal(b1-4)GlcNAc
# In short: (§1)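 Negative Z-scores can be read as non-binding. The Z-score is calculated within each array and then averaged across arrays of one protein sequence at different concentrations or buffers and across linkers. Arrays, 3228 in all, were curated from the Consortium for Functional Glycomics database and kept only where the protein sequence was available.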
# [2] = biological target: Fuc(a1-2)[GalNAc(a1-4)]Gal(b1-4)GlcNAc
# In short: as §1
# [3] = biological target: Fuc(a1-3)[Gal(b1-4)]GlcNAc(b1-4)Gal(b1-4)[Fuc(a1-3)]GlcNAc
# In short: as §1
# [4] = biological target: Fuc(a1-3)[Gal3S(b1-4)]Glc6S
# In short: as §1
# [5] = biological target: Fuc(a1-3)[Gal3S(b1-4)]GlcNAc6S
# In short: as §1
# [6] = biological target: Gal(b1-4)GlcNAc(b1-3)GalNAc
# In short: as §1
# [7] = biological target: Gal3S(b1-3)[Fuc(a1-4)]GlcNAc
# In short: as §1
# [8] = biological target: GlcNAc(b1-3)[GlcNAc(b1-6)]GalNAc
# In short: as §1
# [9] = biological target: GlcNAc(b1-6)GalNAc
# In short: as §1
# [10] = biological target: Man(a1-3)[Man(a1-6)]Man(b1-4)GlcNAc(b1-4)GlcNAc
# In short: as §1
# [11] = biological target: Neu5Ac(a2-3)Gal
# In short: as §1
# [12] = biological target: Neu5Ac(a2-3)Gal(b1-3)[Fuc(a1-4)]GlcNAc
# In short: as §1
# [13] = biological target: Neu5Ac(a2-3)Gal(b1-4)GlcNAc
# In short: as §1
# [14] = biological target: Neu5Ac(a2-3)Gal(b1-4)GlcNAc(b1-3)Gal(b1-4)GlcNAc(b1-3)Gal(b1-4)GlcNAc
# In short: as §1
# [15] = biological target: Neu5Ac(a2-3)Gal(b1-4)[Fuc(a1-3)]GlcNAc(b1-3)Gal(b1-4)[Fuc(a1-3)]GlcNAc(b1-3)Gal(b1-4)[Fuc(a1-3)]GlcNAc
# In short: as §1
# [16] = biological target: Neu5Ac(a2-3)Gal(b1-4)[Fuc(a1-3)]GlcNAc6S
# In short: as §1
# [17] = biological target: Neu5Gc(a2-3)Gal(b1-3)[Fuc(a1-4)]GlcNAc
# In short: as §1
# [18] = biological target: GlcNAc(b1-3)Gal(b1-4)GlcNAc(b1-3)Gal(b1-4)GlcNAc(b1-3)Gal(b1-4)GlcNAc(b1-3)Gal(b1-4)GlcNAc(b1-2)Man(a1-3)[GlcNAc(b1-3)Gal(b1-4)GlcNAc(b1-3)Gal(b1-4)GlcNAc(b1-3)Gal(b1-4)GlcNAc(b1-3)Gal(b1-4)GlcNAc(b1-2)Man(a1-6)]Man(b1-4)GlcNAc(b1-4)GlcNAc
# In short: as §1
# [19] = biological target: GlcNAc(b1-3)Gal(b1-4)GlcNAc(b1-3)Gal(b1-4)GlcNAc(b1-3)Gal(b1-4)GlcNAc(b1-3)Gal(b1-4)GlcNAc(b1-2)Man(a1-3)[GlcNAc(b1-3)Gal(b1-4)GlcNAc(b1-3)Gal(b1-4)GlcNAc(b1-3)Gal(b1-4)GlcNAc(b1-3)Gal(b1-4)GlcNAc(b1-2)Man(a1-6)]Man(b1-4)GlcNAc(b1-4)[Fuc(a1-6)]GlcNAc
# In short: as §1
# [20] = biological target: GlcNAc(b1-3)GalNAc
# In short: as §1
# [21] = biological target: GlcNAc(b1-3)[GlcNAc(b1-4)][GlcNAc(b1-6)]GlcNAc
# In short: as §1
# [22] = biological target: GlcNAc3Prop(b1-4)GlcNAc
# In short: as §1
# [23] = biological target: Neu5Ac(a2-3)Gal(b1-3)GalNAc(b1-3)Gal(a1-4)Gal(b1-4)Glc
# In short: as §1
# [24] = biological target: Neu5Ac(a2-3)Gal(b1-3)GalNAc(b1-4)[Neu5Ac(a2-8)Neu5Ac(a2-3)]Gal(b1-4)Glc
# In short: as §1
# [25] = biological target: Neu5Ac(a2-3)Gal(b1-4)Glc
# In short: as §1
# [26] = biological target: Neu5Ac(a2-3)Gal(b1-4)GlcNAc(b1-2)Man(a1-3)[GlcNAc(b1-4)][Neu5Ac(a2-3)Gal(b1-4)GlcNAc(b1-2)Man(a1-6)]Man(b1-4)GlcNAc(b1-4)GlcNAc
# In short: as §1
# [27] = biological target: Neu5Ac(a2-3)Gal(b1-4)GlcNAc(b1-2)[Neu5Ac(a2-3)Gal(b1-4)GlcNAc(b1-6)]Man(a1-6)[Neu5Ac(a2-3)Gal(b1-4)GlcNAc(b1-2)Man(a1-3)][GlcNAc(b1-4)]Man(b1-4)GlcNAc(b1-4)GlcNAc
# In short: as §1
# [28] = biological target: Neu5Ac(a2-6)Gal(b1-4)Glc
# In short: as §1
# [29] = biological target: Neu5Ac(a2-6)Gal(b1-4)GlcNAc(b1-2)Man(a1-3)[Neu5Ac(a2-3)Gal(b1-4)GlcNAc(b1-2)Man(a1-6)]Man(b1-4)GlcNAc(b1-4)GlcNAc
# In short: as §1
# [30] = biological target: Neu5Ac(a2-6)Gal(b1-4)GlcNAc(b1-3)Gal(b1-4)GlcNAc(b1-3)Gal(b1-4)GlcNAc(b1-2)Man(a1-3)[Neu5Ac(a2-6)Gal(b1-4)GlcNAc(b1-3)Gal(b1-4)GlcNAc(b1-3)Gal(b1-4)GlcNAc(b1-2)Man(a1-6)]GalNAc
# In short: as §1
# [31] = biological target: Neu5Ac(a2-6)GalNAc(b1-4)GlcNAc
# In short: as §1
# [32] = biological target: Neu5Gc(a2-8)Neu5Gc(a2-3)Gal(b1-4)GlcNAc(b1-3)Gal(b1-4)GlcNAc
# In short: as §1
Binder,glycan array binding signal (z-score) [1],glycan array binding signal (z-score) [2],glycan array binding signal (z-score) [3],glycan array binding signal (z-score) [4],glycan array binding signal (z-score) [5],glycan array binding signal (z-score) [6],glycan array binding signal (z-score) [7],glycan array binding signal (z-score) [8],glycan array binding signal (z-score) [9],glycan array binding signal (z-score) [10],glycan array binding signal (z-score) [11],glycan array binding signal (z-score) [12],glycan array binding signal (z-score) [13],glycan array binding signal (z-score) [14],glycan array binding signal (z-score) [15],glycan array binding signal (z-score) [16],glycan array binding signal (z-score) [17],glycan array binding signal (z-score) [18],glycan array binding signal (z-score) [19],glycan array binding signal (z-score) [20],glycan array binding signal (z-score) [21],glycan array binding signal (z-score) [22],glycan array binding signal (z-score) [23],glycan array binding signal (z-score) [24],glycan array binding signal (z-score) [25],glycan array binding signal (z-score) [26],glycan array binding signal (z-score) [27],glycan array binding signal (z-score) [28],glycan array binding signal (z-score) [29],glycan array binding signal (z-score) [30],glycan array binding signal (z-score) [31],glycan array binding signal (z-score) [32]
B1,-0.255,-0.301,0.598,5.1,2.52,-0.338,4.55,-0.279,-0.272,-0.288,-0.277,4.47,-0.333,-0.184,3.13,3.24,4.57,–,–,–,–,–,–,–,–,–,–,–,–,–,–,–
B2,–,–,–,–,–,–,–,–,–,–,–,-0.392,-0.177,–,–,–,–,4.12,3.97,0.798,-0.339,0.177,-0.228,-0.103,-0.151,-0.314,-0.33,-0.303,-0.237,0.107,-0.288,-0.178
